Assay outcomes: PubChem, National Center for Advancing Translational Sciences (NCATS)
Sampled rows, rich in hits. Any-hit rate of the full collection: about 17%.
HepG2 viability – kills HepG2 cells in TGF-b inhibitor counter-screen; AID 588856; Potency, µM (doses to about 46.1 µM), without a hit: top-dose activity change, negative = cytotoxicity, hits mostly cytotoxic; HepG2 CAGA-GFP viability, ATP luminescence, 18 h; 410,000 compounds, 0.76% hits
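CellTiter-Glo luminescence gave cytotoxicity after 18 hours at 37 degrees C. The cells were HepG2 CAGA-GFP in 1% FBS DMEM, stimulated with 500 pg/mL TGF-beta after compound addition. %Activity was normalised to no-cell wells (complete cell-killing) and DMSO (no toxicity), and curves were fitted and classified.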
TGFb inhibitor – TGF-b pathway inhibition | HepG2 CAGA-GFP TGF-b/SMAD3 reporter, GFP fluorescence, 18 h; TGF-beta stimulated, 500 pg/mL final | Potency, µM (top dose mostly 46.1 µM), without a hit: top-dose activity, negative = inhibition, actives largely listed as inhibitors | 410,000 compounds, 1.2% hits | AID 588855; note: % is set by controls: 0 for no effect and ±100 for the full control effect; nearly all actives have a fitted effect of over 65% in size
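Per well, imaged GFP fluorescence of HEPG2 CAGA-GFP cells gives the signal; cells get compound, then TGF-beta (500 pg/mL final), 18 h at 37 degrees C; %Activity versus -TGF-beta and +DMSO controls.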
TDP1 cell CPT – DT40-hTDP1 cell growth loss with CPT; chicken DT40 Tdp1-/-;hTDP1 cells + 20 nM CPT, ATP luminescence, 48 h; Potency, µM (top dose mostly 46.2 µM), for the others: at the highest dose activity change, negative = growth inhibition, most hits filed as inhibitors; 420,000 compounds, 12% hits; note: % is set by controls: 0 for no effect and ±100 for the full control effect; nearly all actives have a fitted effect of over 55% in size
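Chicken DT40 Tdp1-/- cells stably complemented with human TDP1 were seeded at 400 cells/well in medium containing 20 nM camptothecin, exposed to pin-transferred compounds, and grown at 37 °C for at least 48 hr. Viability was read as ATP luminescence.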
HT1080NT lethal – kills 2HG-producing HT-1080-NT fibrosarcoma cells; HT-1080-NT fibrosarcoma viability, CellTiter-Glo ATP luminescence, 48 h; Potency, µM (doses to about 46.1 µM), inactives show top-dose activity, negative = less viability, usual class: cytotoxic; 360,000 compounds, 1.6% hits; AID 686970;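 note: NT is the 2HG producing partner of a matched IDH1 knockdown line; 0% = DMSO-treated cells and -100% = media-only wells without cells; nearly all actives have a fitted effect of over 55% in size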
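Fibrosarcoma NT cells, 750 per well in 5% FBS RPMI, were exposed to compound for 48 hours. Viability: CellTiter-Glo luminescence.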
TDP1 cell noCPT – qHTS for Inhibitors of human tyrosyl-DNA phosphodiesterase 1 (TDP1): qHTS in cells in absence of CPT. Potency, µM (series often up to 46.2 µM), for inactives: at the top dose activity change, negative = growth inhibition, most hits filed as inhibitors. 420,000 compounds, 15% hits. DT40 Tdp1-/- hTDP1 cells, no CPT, ATP luminescence, 48 h. AID 686978, 2013; note: % is set by controls: 0 for no effect and ±100 for the full control effect; nearly all actives have a fitted effect of over 55% in size
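Camptothecin absent (DMSO only). Human TDP1-complemented DT40 knockout cells, 400 cells/well, 37 °C for minimum 48 hr; ATP measured via CellTiter-Glo, 30 min dark incubation, luminescence.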
HT1080 IDH1KD tx – kills HT-1080 cells with IDH1 knockdown | HT-1080 IDH1 knockdown viability, ATP luminescence, 48 h | Potency, µM (doses to about 46.1 µM), without a hit: top-dose activity, negative = toxicity, actives largely listed as cytotoxic | 360,000 compounds, 2% hits | AID 686971;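 note: 0% = DMSO wells and -100% = cell-free medium wells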
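Knockdown cells (IDH1KD HT-1080) received compounds 2 h after plating at 750 cells/well and were kept 48 h at 37 °C in 5% FBS RPMI. A CellTiter-Glo luminescence read gave % activity for curve fitting.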
Starred values were filed as active, the others as inactive; ? = inconclusive; . = not tested or not shown. Calls come from the whole dose curve; as a rule, active = well fitted curve in the direction sought with a large enough effect; inconclusive = small, poorly fitted or top-dose-only effect, or another doubt; inactive = no such curve, though single readings can be large; an effect the other way counts as inactive or inconclusive. Potency is the fitted concentration of half-maximal effect.

SMILES | HepG2 viability | TGFb inhibitor | TDP1 cell CPT | HT1080NT lethal | TDP1 cell noCPT | HT1080 IDH1KD tx
COc1cc(/C=C/c2ccccc2)cc(OC)c1 | 1% | 26% | 26% | 15% | -20% | 4%
Cc1cc2cc(C(c3nnnn3Cc3ccco3)N3CCc4ccccc4C3)c(=O)[nH]c2cc1C (stereo not drawn) | -13% | ? | ? | ? | 23µM* | ?
COCOCCn1cc(CN2CCS(=O)(=O)N(Cc3ccc(-c4ccc(Cl)nc4)cc3)C(C)C2=O)nn1 (stereo not drawn) | -9% | 2% | -22% | -2% | ? | -2%
Cc1ccc(CSCc2ccc(C(=O)NCCCN3CCOCC3)o2)cc1 | 3% | -9% | ? | -4% | 6.5µM* | -3%
COc1ccc([N+](=O)[O-])cc1C(=O)Nc1ccc(OCC(=O)N2CCOCC2)cc1 | 12% | -7% | -10% | 20% | -6% | 13%
O=C(Oc1ccccc1)N1CCC2(CC1)CCN(c1ccncc1)CC2 | . | . | 15µM* | . | 15µM* | .
CCOc1cccc2cc(C(=O)NCc3ccc(OC)cc3)c(=N)oc12 | -11% | -7% | 26µM* | 0% | ? | -5%
O=C(Nc1ccc2c(c1)OCO2)c1cc(-c2cccc(O)c2)on1 | 0% | 5% | 1% | 23µM* | -20% | 12µM*
CC1CCN(c2ccc3nnc(CCC(=O)Nc4cccc(F)c4)n3n2)CC1 | 1% | -2% | ? | 0% | ? | 22%
COc1ccc(-c2noc(C3CCCN(C(=O)c4ccc(F)cc4)C3)n2)cc1 (stereo not drawn) | -4% | -5% | ? | -13% | ? | ?
Cc1cccnc1CCNC(=O)c1ccc(OC2CCN(Cc3ccccn3)CC2)cc1 | -8% | -15% | -8% | 8% | -17% | 14%
CCOC(=O)c1ccccc1NC(=O)COC(=O)CN1C(=O)C2CC=CCC2C1=O (stereo not drawn) | 0% | -5% | ? | 1% | -11% | -15%
O=C1CC(c2ccccc2)Cc2[nH]c(=O)c(C(=O)Nc3cccc(F)c3)cc21 (stereo not drawn) | -22% | 17% | ? | . | ? | .
CN(Cc1cc(-c2ccccc2)on1)C(=O)c1cc(COc2c(F)cccc2F)on1 | -10% | 2% | 10µM* | -1% | ? | -15%
O=C(Cn1ccc2ccccc21)Nc1ccc2c(c1)OCO2 | -2% | 13% | 21% | -8% | -29% | -4%
Cc1onc(C(=O)N2CCC(Cc3ccccc3)CC2)c1[N+](=O)[O-] | -2% | ? | ? | 5.8µM* | ? | 10µM*
CCOc1ccc(/C=C/c2nc(C#N)c(Nc3ccc(OC)cc3)o2)cc1 | -2% | -20% | 21µM* | . | 16µM* | .
NCCNS(=O)(=O)c1cccc2cnccc12 | . | . | 27µM* | . | 18µM* | .
Cc1cccc(Oc2nc3ccccn3c(=O)c2/C=C(\C#N)c2nc3ccccc3s2)c1C | -3% | 2% | 21µM* | . | 4.6µM* | .
CCC(Sc1nc2ccccc2s1)C(=O)Nc1cc(C)on1 (stereo not drawn) | -27% | -11% | -29% | -8% | ? | -19%
CN(C)Cc1nc2c([nH]1)c(=O)n(C)c(=O)n2C | -1% | 0% | 14% | 13% | -13% | 6%
